A number with no mark means an inactive call. For some of these results: Measured potencies and affinities stand elsewhere. Calls of active or inactive are those of the source. Unless noted, no rule for the calls is given here.
Key:
[1] = antimalarial activity against Dd2 strain (AID 2302;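 active = growth inhibition above 50% at the single 2 µM test dose, taken to imply half-maximal potency below 2 µM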;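 also: 0% = DMSO untreated growth and 100% = chloroquine plus artemisinin killed control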); details: P. falciparum Dd2 in RBCs, LDH growth readout, 72 h; at 2 µM; stronger effect = higher value
[2] = human hepatoma cell viability loss – ATP luminescence, cytotoxicity control for P. falciparum antimalarial project, primary screen (AID 2303;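 active = inhibition above 50%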;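 also: 0% = DMSO wells and 100% = digitonin-killed cells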); details: HepG2 viability, 24-48 h, at 10 µM, stronger effect = higher value
[3] = target: L-lactate dehydrogenase (Plasmodium falciparum (isolate CDC / Honduras)) (UniProt Q27743); assay: PfLDH activity inhibition – cell lysate, 3D7 strain, counter-screen for P. falciparum growth inhibition project (AID 2304);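 also: 0% = vehicle and 100% = reference inhibitor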; details: P. falciparum 3D7 crude extract, LDH APAD/NBT absorbance; at 2 µM; stronger effect = higher value
Sequence of L-lactate dehydrogenase (Plasmodium falciparum (isolate CDC / Honduras)) (Q27743 whole entry, looked up): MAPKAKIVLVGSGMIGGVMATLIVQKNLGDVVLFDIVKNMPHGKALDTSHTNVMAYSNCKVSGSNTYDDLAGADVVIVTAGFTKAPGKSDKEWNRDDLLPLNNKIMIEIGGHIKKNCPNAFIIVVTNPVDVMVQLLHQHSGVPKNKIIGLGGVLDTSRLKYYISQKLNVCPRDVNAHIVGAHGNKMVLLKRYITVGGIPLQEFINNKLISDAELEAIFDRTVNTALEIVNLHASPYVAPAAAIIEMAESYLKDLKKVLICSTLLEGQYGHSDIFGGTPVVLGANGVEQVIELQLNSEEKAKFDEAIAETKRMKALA

[4] = inhibition of 3D7 malaria parasite growth – strain 3D7 (AID 2306);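 also: 0% = DMSO wells and 100% = chloroquine plus artemisinin control wells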; details: P. falciparum 3D7 erythrocytic growth, LDH absorbance, 72 h; at 2 µM; stronger effect = higher value
[5] = target: Calcium-dependent protein kinase 1 (Plasmodium falciparum (isolate 3D7)) (UniProt P62344); assay: PfCDPK1 kinase inhibitors, biochemical, TCAMS library (AID 1159585; cut-off not given, nearly all actives have IC50 up to about 0.98 µM;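 also: inhibitors leave more ATP so luminescence rises with inhibition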); details: recombinant PfCDPK1, Kinase-Glo ATP depletion luminescence
Sequence of Calcium-dependent protein kinase 1 (Plasmodium falciparum (isolate 3D7)) (P62344 whole entry, looked up): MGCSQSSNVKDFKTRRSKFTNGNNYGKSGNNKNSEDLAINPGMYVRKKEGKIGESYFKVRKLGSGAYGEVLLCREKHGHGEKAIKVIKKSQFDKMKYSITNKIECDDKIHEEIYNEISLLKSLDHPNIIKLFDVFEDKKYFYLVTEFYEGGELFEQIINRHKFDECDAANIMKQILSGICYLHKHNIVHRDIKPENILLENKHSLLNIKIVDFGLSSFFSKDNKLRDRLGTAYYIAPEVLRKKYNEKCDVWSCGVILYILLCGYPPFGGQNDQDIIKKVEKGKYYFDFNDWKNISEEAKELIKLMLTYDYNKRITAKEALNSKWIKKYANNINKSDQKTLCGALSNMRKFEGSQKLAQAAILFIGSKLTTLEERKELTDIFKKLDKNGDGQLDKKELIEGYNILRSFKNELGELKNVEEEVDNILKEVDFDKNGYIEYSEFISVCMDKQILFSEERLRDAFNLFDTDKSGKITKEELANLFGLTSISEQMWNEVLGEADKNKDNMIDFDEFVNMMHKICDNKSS

[6] = target: Plasmodium falciparum protein kinase 6 (PK6, PF3D7_1337100) (UniProt Q8IDW1); assay: PfPK6 kinase inhibitors, biochemical, TCAMS library (AID 1159586); details: recombinant PfPK6, Kinase-Glo ATP depletion luminescence
Sequence of Plasmodium falciparum protein kinase 6 (PK6, PF3D7_1337100) (Q8IDW1 1-305): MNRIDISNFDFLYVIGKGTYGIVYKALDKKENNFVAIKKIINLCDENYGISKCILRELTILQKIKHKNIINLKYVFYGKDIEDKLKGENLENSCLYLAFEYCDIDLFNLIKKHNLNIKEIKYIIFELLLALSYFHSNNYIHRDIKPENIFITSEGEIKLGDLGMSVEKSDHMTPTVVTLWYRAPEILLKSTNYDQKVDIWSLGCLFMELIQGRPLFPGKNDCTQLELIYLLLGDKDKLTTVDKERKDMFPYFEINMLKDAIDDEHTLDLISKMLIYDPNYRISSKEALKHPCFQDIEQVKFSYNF

[7] = target: Protein kinase 7 (PK7), Plasmodium falciparum 3D7 (PF3D7_0213400) (UniProt Q7YTF7); assay: inhibition of Plasmodium PK7 catalytic activity – biochemical, TCAMS antimalarial set, Kinase-Glo luminescence (AID 1159587); details: recombinant PfPK7, Kinase-Glo ATP depletion luminescence
Sequence of Protein kinase 7 (PK7), Plasmodium falciparum 3D7 (PF3D7_0213400) (Q7YTF7 1-343): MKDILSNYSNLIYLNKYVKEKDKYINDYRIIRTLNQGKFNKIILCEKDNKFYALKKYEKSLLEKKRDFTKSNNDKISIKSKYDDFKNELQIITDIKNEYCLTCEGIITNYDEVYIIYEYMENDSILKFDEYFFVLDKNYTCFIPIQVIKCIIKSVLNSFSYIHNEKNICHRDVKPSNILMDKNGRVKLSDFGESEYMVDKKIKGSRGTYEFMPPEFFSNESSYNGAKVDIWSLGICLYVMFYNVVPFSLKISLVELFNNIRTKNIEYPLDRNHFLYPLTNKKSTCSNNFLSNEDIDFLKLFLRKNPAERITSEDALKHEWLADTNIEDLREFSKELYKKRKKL

[8] = target: Calcium-dependent protein kinase 4 (Plasmodium falciparum (isolate 3D7)) (UniProt Q8IBS5); assay: PfCDPK4 kinase inhibitors, biochemical, TCAMS library (AID 1159588; cut-off not given, nearly all actives have IC50 up to about 0.91 µM); details: recombinant PfCDPK4, Kinase-Glo ATP depletion luminescence
Sequence of Calcium-dependent protein kinase 4 (Plasmodium falciparum (isolate 3D7)) (Q8IBS5 whole entry, looked up): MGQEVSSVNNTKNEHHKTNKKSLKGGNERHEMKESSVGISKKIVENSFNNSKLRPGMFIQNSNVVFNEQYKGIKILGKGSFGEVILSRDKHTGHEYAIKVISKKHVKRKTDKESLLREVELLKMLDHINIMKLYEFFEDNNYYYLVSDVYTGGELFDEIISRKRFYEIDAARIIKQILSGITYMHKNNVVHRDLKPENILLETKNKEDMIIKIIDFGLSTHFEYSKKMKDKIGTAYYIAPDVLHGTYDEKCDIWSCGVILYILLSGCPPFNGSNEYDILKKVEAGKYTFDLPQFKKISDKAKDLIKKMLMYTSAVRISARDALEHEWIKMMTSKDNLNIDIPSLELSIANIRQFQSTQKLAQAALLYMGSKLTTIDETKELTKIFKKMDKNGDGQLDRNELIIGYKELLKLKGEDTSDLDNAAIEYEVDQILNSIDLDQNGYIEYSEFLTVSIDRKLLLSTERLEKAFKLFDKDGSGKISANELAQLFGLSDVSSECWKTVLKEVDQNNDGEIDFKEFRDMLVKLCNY

Row | SMILES | growth inhibition [1] | inhibition [2] | inhibition [3] [%] | growth inhibition [4] | outcome [5] | outcome [6] | outcome [7] | outcome [8]
1 | c1ccc2c(c1)ncn2-c1ccnc(Nc2ccncc2)n1 | 80% (active) | 0% | -3 | 89% (active) | inactive | inactive | inactive | inactive
2 | COc1ccc(CNC(=O)c2cnc3c(O)cccc3c2Nc2cccc(NC(=O)c3ccc(F)cc3)c2)cc1 | 65% (active) | 50% (active) | 2 | 91% (active) | inactive | inactive | inactive | inactive
3 | CNC(=S)NN=C(C)c1ccccn1 | 99% (active) | 64% (active) | -4 | 98% (active) | inactive | inactive | inactive | inactive
4 | COc1ccc2oc(=O)c(C#N)c(O)c2c1 | -4% | -2% | 2 | 99% (active) | inactive | inactive | inactive | inactive
5 | CN1CCN(c2ccnc3ccc(NC(=O)Nc4ccc(-c5ccccc5)cc4)cc23)CC1 | 41% | -10% | -7 | 99% (active) | inactive | inactive | inactive | inactive
6 | Cc1cc(-c2ccc(NC(=O)N3CCc4cc(Br)c(N5CCN(C)CC5)cc43)cc2)cc(C)n1 | 4% | 29% | -2 | 92% (active) | inactive | inactive | inactive | inactive
7 | Cc1cccc2[nH]c(-c3ccc(-c4ccc(CNCCNC(=O)c5ccnn5C)cc4)s3)nc12 | 97% (active) | 20% | -1 | 101% (active) | inactive | inactive | inactive | inactive
8 | CCCCc1ccc(CCNCCCCCCNCCc2ccc(O)c(O)c2)cc1 | -1% | 45% | 5 | 100% (active) | inactive | inactive | inactive | inactive
9 | O=C(Nc1ccc2c(c1)OCO2)c1cc(-c2cccnc2)nc2ccc(Cl)cc12 | 41% | 9% | -3 | 89% (active) | inactive | inactive | inactive | inactive
10 | NC(=S)Cc1ccc2c(c1)OCO2 | -3% | 43% | -2 | 96% (active) | inactive | inactive | inactive | inactive
11 | Cc1cc(N(C)C)nc(Nc2ccc(NC(=O)Nc3ccccc3)cc2)n1 | 100% (active) | 10% | -2 | 101% (active) | inactive | inactive | inactive | inactive
12 | NC(=O)c1ccc(NCC(=O)Nc2cccc(-c3cccc(-c4nc5ccccc5[nH]4)c3)c2)cc1 | 30% | 9% | -3 | 99% (active) | inactive | inactive | inactive | inactive
13 | COCCn1c(SC(C)C(=O)Nc2cc(C(F)(F)F)ccc2Cl)nc2ccccc2c1=O (stereo not drawn) | 95% (active) | 8% | 4 | 97% (active) | inactive | inactive | inactive | inactive
14 | O=C(/C=C/c1ccc(Cl)c(Cl)c1)NCCCCCN1CCCN(C(=O)Nc2ccc(F)c(Cl)c2)CC1 | 0% | 31% | 1 | 95% (active) | inactive | inactive | inactive | inactive
15 | O=C(CN1CCN(C(=O)c2ccco2)CC1)Nc1ccc(Br)cc1Cl | 79% (active) | 10% | -6 | 88% (active) | inactive | inactive | inactive | inactive
16 | CC(=O)c1ccccc1C(=O)N1CCOc2ccc(C(O)C(c3ccccc3)c3ccccc3)cc2C1 (stereo not drawn) | 98% (active) | 10% | 3 | 96% (active) | inactive | inactive | inactive | inactive
17 | COc1ccc2ncc(Cl)c(CCN3CC[C@@H](CNCc4cc5c(cn4)OCS5)C3)c2n1 | 31% | 22% | 3 | 99% (active) | inactive | inactive | inactive | inactive
18 | CCCCNc1nccc2ccc(-c3ccncc3)cc12 | 1% | 6% | 1 | 93% (active) | inactive | inactive | inactive | inactive
19 | O=C(c1ccc(O)c(-c2cc(Cl)cc(Cl)c2)c1)N1CCCC1 | 57% (active) | 3% | -6 | 90% (active) | inactive | inactive | inactive | inactive
20 | O=C(NCCCCN1CCC(c2ccc3ccccc3c2O)CC1)c1ccc(NC(=O)c2ccc(Cl)cc2)cc1 | 89% (active) | 34% | 3 | 101% (active) | inactive | inactive | inactive | inactive
21 | CC[C@H](N=C(Nc1ccc(C#N)cc1O)Nc1cccc(Cl)c1Cl)c1ccccc1 | 71% (active) | -2% | -1 | 91% (active) | inactive | inactive | inactive | inactive

Row | SMILES | growth inhibition [1] | inhibition [2] | inhibition [3] [%] | growth inhibition [4] | outcome [5] | outcome [6] | outcome [7] | outcome [8]
22 | CN(c1ccccc1)S(=O)(=O)c1cccc(NC(=O)c2ccc(-n3ccnc3)c([N+](=O)[O-])c2)c1 | -8% | 19% | 2 | 83% (active) | inactive | inactive | inactive | inactive
23 | CCCCNC(=O)[C@H](CC1CCCCC1)NC(=O)c1ccc(O)c(-c2ccc(Cl)c(Cl)c2)c1 | 99% (active) | -9% | -1 | 98% (active) | inactive | inactive | inactive | inactive
24 | Cc1ccccc1Nc1nc(NCCc2ccccc2)nc2ccccc12 | 18% | 32% | -1 | 82% (active) | inactive | inactive | inactive | inactive
25 | COc1ccc2nccc(NC(=O)N3CCC(NCc4cc5c(F)ccc(F)c5[nH]4)CC3)c2n1 | 40% | 6% | -2 | 99% (active) | inactive | inactive | inactive | inactive
26 | COc1ccc(Nc2ccnc3cc(-c4ccccn4)ccc23)cc1OC | 26% | 14% | 1 | 91% (active) | inactive | inactive | inactive | inactive
27 | COc1cc2nc(N3CCC(CNC(=O)c4ccc(NC(=O)c5ccc(Cl)cc5)cc4)CC3)nc(N)c2cc1OC | 100% (active) | 98% (active) | 0 | 101% (active) | inactive | inactive | inactive | inactive
28 | COc1ccc(OC)c(C=NNc2nc3ccccc3[nH]2)c1 | 28% | -6% | 7 | 99% (active) | inactive | inactive | inactive | inactive
29 | COc1cccc(OC)c1OCCCON1C(N)=NC(N)=NC1(C)C | 96% (active) | 53% (active) | 1 | 95% (active) | inactive | inactive | inactive | inactive
30 | CS(=O)(=O)N1CC2(CCN(CCC(NC(=S)Nc3ccccc3)c3ccc(Cl)c(Cl)c3)CC2)c2ccccc21 (stereo not drawn) | 80% (active) | 24% | -1 | 98% (active) | inactive | inactive | inactive | inactive
31 | COc1ccc2c(=O)c3ccc(OC)cc3[nH]c2c1 | 75% (active) | 12% | 1 | 93% (active) | inactive | inactive | inactive | inactive
32 | CCCCCCN1CCN(Cc2cccc(NC(=O)c3cccc(OCC)c3)c2)CC1 | 48% | 65% (active) | 0 | 85% (active) | inactive | inactive | inactive | inactive
33 | C#CCN(Cc1cc2c(=O)[nH]c(N)nc2cc1C)c1ccc(C(=O)N[C@@H](CCC(=O)O)C(=O)O)cc1 | 74% (active) | 28% | -1 | 92% (active) | inactive | inactive | inactive | inactive
34 | OC1CCCN(Cc2ccc(-c3ccc(-c4nc5ccc(F)cc5[nH]4)s3)cc2)C1 (stereo not drawn) | 99% (active) | 40% | -5 | 100% (active) | inactive | inactive | inactive | inactive
35 | Oc1ccc(Nc2nc(N3CCCC3)c3ccccc3n2)cc1 | 100% (active) | 10% | -6 | 102% (active) | inactive | inactive | inactive | inactive
36 | Cn1c(=O)c2cc(C(=O)NCCCN3CCCCCC3)sc2c2ccccc21 | 99% (active) | 32% | 0 | 99% (active) | inactive | inactive | inactive | inactive
37 | Cc1cc(NN=Cc2ccccc2F)c2cc(F)ccc2n1 | 97% (active) | 9% | -5 | 101% (active) | inactive | inactive | inactive | inactive
38 | O=S(=O)(NCCN1CCCC1)c1ccc(-c2ccc(CNCc3ccccc3)cc2)s1 | 17% | 34% | -5 | 94% (active) | inactive | inactive | inactive | inactive
39 | O=C(Nc1cccc([N+](=O)[O-])c1)Nc1ccc(Cl)c(C(F)(F)F)c1 | 87% (active) | 15% | 6 | 96% (active) | inactive | inactive | inactive | inactive
40 | CN1CCCN(Cc2ccc(-c3ccc(NC(=O)c4ccc(C#N)cc4)cc3)cc2)CC1 | 28% | 30% | 4 | 91% (active) | inactive | inactive | inactive | inactive
41 | O=C(Nc1cccc(C(F)(F)F)c1)Nc1ccc2nonc2c1 | 76% (active) | -4% | 5 | 98% (active) | inactive | inactive | inactive | inactive

Source: PubChem BioAssay
